The values that follow come from PubChem BioAssay AID1382 (National Center for Advancing Translational Sciences (NCATS), 2008).

SMILES strings stand for the structures. Records with an inconclusive call do not appear. Calls of active or inactive are those of the source.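 The calls were made as follows: active = inhibitors giving a complete concentration-response curve with high efficacy; inconclusive = inhibitors giving only a partial curve with partial efficacy; inactive = the rest.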

In the assay the target is Lysosomal acid glucosylceramidase (Homo sapiens) (UniProt P04062). Kind of assay: Confirmation Concentration-Response Assay for Glucocerebrosidase Inhibitors. The following applies: purified GBA, resorufin glucoside fluorescence, 20 min; series mostly up to 63.5 µM; inhibition: at the top concentration. The text has this: NCGC Assay Overview: NIH Molecular Libraries Screening Centers Network [MLSCN] NIH Chemical Genomics Center [NCGC] MLSCN Grant: XO1-MH078932-01 Beta-glucocerebrosidase catalyzes the hydrolysis of beta-glucocerebroside to glucose and ceramide. The inherited deficiency of beta-glucocerebrosidase results in Gaucher disease, which is characterized by a wide variety of symptoms including hepatosplenomegaly, anemia, thrombocytopenia, bony lesions and bone marrow infiltration with characteristic storage cells, known as Gaucher cells. There are also forms of the disorder affecting the central nervous system. Patients with the same genotypes can manifest with diverse clinical presentations and it is believed that improper folding and trafficking of beta-glucocerbrosidase may contribute to the phenotypes observed. Low molecular weight molecules, acting as chaperones, may potentially restore trafficking of misfolded beta-glucocerebrosidase from the endoplasmic reticulum to the lysosomes, thereby enhancing functional lysosomal beta-glucocerebrosidase activity. Using normal beta-glucocerebrosidase, an assay was developed to screen for small molecule inhibitors that could potentially act as molecular chaperones on the mutant forms [developed with NIH investigator Dr. Ellen Sidransky's laboratory]. A pro-fluorescent substrate was chosen for a screen against a small molecule library. The beta-glucocerebrosidase assay used Resorufin beta-D-Glucopyranoside (Marker Gene Technology Inc.), generating a red fluorescent product. The Km for the Resorufin beta-D-Glucopyranoside was determined to be 71.2 uM. The IC50 values of Conduritol B Epoxide, a known glucocerebrosidase inhibitor, was determined to be 87.5 uM. All compounds were screened in a titration series resulting in AC50s (e.g., IC50s or EC50s). To confirm activity from the original screen, samples were reacquired from MLSCN and also synthesized in-house, and re-screened against the original assay at a higher density of titration points.
Lysosomal acid glucosylceramidase (Homo sapiens), sequence (P04062 whole entry, looked up): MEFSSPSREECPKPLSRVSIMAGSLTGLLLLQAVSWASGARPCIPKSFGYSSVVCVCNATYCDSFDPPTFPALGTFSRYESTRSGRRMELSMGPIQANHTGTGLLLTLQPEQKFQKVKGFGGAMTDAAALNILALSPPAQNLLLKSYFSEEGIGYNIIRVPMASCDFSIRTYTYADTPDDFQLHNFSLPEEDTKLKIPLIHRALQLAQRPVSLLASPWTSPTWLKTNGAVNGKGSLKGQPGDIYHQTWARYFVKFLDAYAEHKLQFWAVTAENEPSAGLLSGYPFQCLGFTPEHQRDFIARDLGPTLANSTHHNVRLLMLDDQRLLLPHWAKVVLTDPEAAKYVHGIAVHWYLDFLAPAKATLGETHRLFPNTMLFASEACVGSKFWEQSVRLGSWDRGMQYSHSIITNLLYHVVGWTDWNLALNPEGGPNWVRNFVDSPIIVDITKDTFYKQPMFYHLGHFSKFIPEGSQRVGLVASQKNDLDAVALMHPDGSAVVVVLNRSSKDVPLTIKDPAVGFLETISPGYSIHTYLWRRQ
NCGC Assay Protocol Summary: Both enzyme and substrate were diluted in buffer composed of 50mM citric acid/KH2PO4, 10mM sodium taurocholate and 0.01% tween-20 at pH 5.9. The final concentration of the enzyme was 0.2 nM in both assays. The compound library was titrated in 7 to 15 concentrations for the primary screens with a final concentration ranging from 0.6 nM to 50 uM. This particular assay protocol was performed in 1536-well plate format as follows: Red fluorescence substrate assay: 2 uL enzyme 23 nL compound 1 uL substrate (final concentration of 30 uM) Incubate at room temperature (RT) for 20 minutes Read the plate in Viewlux plate reader (Ex=548(7) and Em=600(10)).
For the compound `Cc1cc(N2CCN(c3ncccn3)CC2)nc2ccc(NC(=O)C3CCC(C)CC3)cc12` (stereo unspecified), the Potency was 1890 nM (active).

Consider `CC(C)(C)Oc1ccccc1Nc1nc(NCCO)nc(N2CCCC2)n1`, for which the Potency was 21.5 nM (active).

`Cc1cc(N2CCOCC2)nc2ccc(NC(=O)C3CC3)cc12`: the Potency is 193 nM (active).

On to `Cc1cc(Nc2cccc(Cl)c2)nc2ccc(NC(=O)C3CCC(C)CC3)cc12` (stereo unspecified), for which the “inhibition” value was 27% (inactive).

`Cc1cc(N2CCCCC2)nc2ccc(NC(=O)C3CCC(C)CC3)cc12` (stereo unspecified): the Potency was 339 nM (active).

`Cc1cc(N2CCC(C)CC2)nc2ccc(NC(=O)C3CCC(C)CC3)cc12` (stereo unspecified): the Potency was 164 nM (active).

For `CCCC1CCC(C(=O)Nc2ccc3nc(N4CCOCC4)cc(C)c3c2)CC1` (stereo unspecified), the Potency was 104 nM (active).

Regarding `Cc1cc(N2CCOCC2)nc2ccc(NC(=O)C3CCC(C)CC3)cc12` (stereo unspecified), the Potency was 66 nM (active).

In the case of `O=C(Nc1nccs1)c1ccc(NS(=O)(=O)c2ccc(Cl)cc2)cc1`, the Potency was 1250 nM (active).

As to `CCN(CC)c1cc(C)c2cc(NC(=O)C3CCC(C)CC3)ccc2n1` (stereo unspecified), the Potency was 940 nM (active).

On to `Cc1ccc(S(=O)(=O)Nc2ccc(C(=O)Nc3cc(C)on3)cc2)cc1`, for which the Potency was 90.7 nM (active).

By inhibition is commonly meant the share of the control response that was lost under treatment.
